Laboratory results taken from PubChem BioAssay AID1851 (National Center for Advancing Translational Sciences (NCATS), 2009).
Hit rate of the full screen: of about 16,000 compounds, about 5,800 (36%) were called active. Roughly 23% stayed inconclusive and do not appear here. The call rests on the fitted dose curve; in most records, active means well fitted curve in the direction sought with a large enough effect; inconclusive means small, poorly fitted or top-dose-only effect, or effect the other way; inactive means no such curve, though single readings can be large or run the other way. Some of the results follow. Where a structure was tested more than once in an assay, its records may differ in their call.

Molecular target: Cytochrome P450 2C19 (Homo sapiens) (UniProt P33261)
Sequence (P33261 whole entry, looked up): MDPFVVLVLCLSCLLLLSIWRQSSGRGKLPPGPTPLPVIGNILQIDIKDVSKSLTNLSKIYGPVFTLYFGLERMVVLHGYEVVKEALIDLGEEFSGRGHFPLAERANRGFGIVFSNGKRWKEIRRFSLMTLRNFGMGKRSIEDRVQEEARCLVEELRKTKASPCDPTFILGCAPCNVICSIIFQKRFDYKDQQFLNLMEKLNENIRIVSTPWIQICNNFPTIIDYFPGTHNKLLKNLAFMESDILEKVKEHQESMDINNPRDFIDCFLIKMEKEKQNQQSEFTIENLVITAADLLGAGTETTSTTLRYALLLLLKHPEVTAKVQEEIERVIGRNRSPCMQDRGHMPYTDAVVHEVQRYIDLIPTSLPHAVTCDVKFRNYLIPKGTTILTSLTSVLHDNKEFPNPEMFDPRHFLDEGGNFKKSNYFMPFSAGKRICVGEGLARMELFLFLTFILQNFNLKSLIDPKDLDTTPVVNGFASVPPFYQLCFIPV
Assay: Cytochrome panel assay with activity outcomes
Details: recombinant CYP, pro-luciferin dealkylation, luminescence, p450-cyp2c19; series mostly up to 57.1 µM; activity, negative = inhibition: at the top concentration
On the % scale 0 is the no-effect control and ±100 the full control effect.

| SMILES | activity, negative = inhibition | AC50 |
| --- | --- | --- |
| Cc1ccc(OCC(=O)NNC(=O)c2cc3ccccc3o2)cc1 | -12.6% (inactive) |  |
| CSc1nc(Cl)cc(N(CCO)CCO)n1 | 31.7% (inactive) |  |
| CNc1ncncc1-c1ccccc1C | -36.9% (inactive) |  |
| CCCNC(=O)OC[C@H]1O[C@@H](CCO/N=C2/[C@H]3O[C@@H]3[C@@H](O)[C@H]3[C@H]2CCn2c(=O)n(-c4ccccc4)c(=O)n23)C=C[C@@H]1Oc1ccc(OC)cc1 | -3.58% [at 11.4 µM] (inactive) |  |
| O=C(c1ccco1)N1CCC2(CCCN(Cc3ccncc3)C2)CC1 |  | 10 µM (active) |
| CC(NC(=O)Cc1ccc(F)cc1)c1ccccc1 (stereo not given) |  | 11.2 µM (active) |
| COCCNc1ncnc2ccc(-c3ccccc3C(F)(F)F)cc12 |  | 6.31 µM (active) |
| Cc1ccc(NC(=O)NNC(=O)Cn2nc(-c3ccccc3)c(-c3ccccc3)c(C#N)c2=O)cc1 |  | 17.8 µM (active) |
| O=C(Nc1cccc(F)c1)N1CCCC2(CCN(C(=O)c3cc(C(F)(F)F)cc(C(F)(F)F)c3)CC2)C1 | -20.2% (inactive) |  |
| Cc1ccc(-n2c(-c3cc(C)n(C)n3)n[nH]c2=S)cc1 | 17.3% (inactive) |  |
| CC(C)CN1CCC2(CC1)CCN(S(=O)(=O)c1ccccc1)CC2 | -0.341% (inactive) |  |
| OC[C@@H]1O[C@H](O)[C@@H](Cl)[C@H](O)[C@@H]1O | 27.9% (inactive) |  |
| COC(=O)N1CCC2(CCN(C(=O)Nc3ccc(OC)cc3)CC2)CC1 | -1.54% (inactive) |  |
| Cn1c(=O)c2c(nc(Cl)n2Cc2ccc(Cl)c(Cl)c2)n(C)c1=O |  | 2 µM (active) |
| Cc1cc(N2CCOCC2)nc2ccc(Cc3ccc4nc(N5CCOCC5)cc(C)c4c3)cc12 | -39.6% [at 11.4 µM] (inactive) |  |
| CS(=O)(=O)Nc1cccc(-c2cncnc2Nc2ccccc2)c1 | -23.9% (inactive) |  |
| Cc1ccc(Nc2c([N+](=O)[O-])ccc3c2=NC2(CCCCC2)N=3)cc1 |  | 2.82 µM (active) |
| CCOC(=O)N/N=C1/C[C@@H](O)[C@@H](O)[C@@H]2[C@@H]3C(=O)N(C(C)(C)C)C(=O)[C@H]3CC[C@H]12 | 1.59% [at 11.4 µM] (inactive) |  |
| O=C(O)c1ccc(CSc2nc3ccccc3o2)cc1 |  | 35.5 µM (active) |
| COC(=O)CCCC(=O)O | 37.5% [at 11.4 µM] (inactive) |  |
| N[C@@H](Cc1nn[nH]n1)C(=O)O | -17.6% [at 11.4 µM] (inactive) |  |
| Cc1nc2nc(SCC(=O)NCc3ccco3)nn2c(C)c1Cc1c(F)cccc1Cl |  | 15.8 µM (active) |
| CN(C)c1ncc2nc(-c3cc(F)cc(F)c3)c(=O)n(CCC#N)c2n1 | 13.1% (inactive) |  |
| C#CCSc1nnc(-c2sc3ccccc3c2Cl)o1 | -28.6% (inactive) |  |
| CCOC(=O)C[C@@H](C(=O)OCC)[C@@H]1CCCCC1=O | -32.2% [at 11.4 µM] (inactive) |  |

| SMILES | activity, negative = inhibition | AC50 |
| --- | --- | --- |
| CCOC(=O)c1oc2ccccc2c1NC(=O)c1ccc(S(=O)(=O)N(C)C)cc1 | -18.8% (inactive) |  |
| CCCc1nnc(SCC(=O)N2CCCC(C)C2)n1CC1CCCO1 (stereo not given) | -12.9% (inactive) |  |
| COc1ccccc1-c1cc(NCc2cccc(C)c2)ncn1 |  | 3.98 µM (active) |
| O=C(CNc1cccc(Cl)c1)c1ccc(Cl)cc1 |  | 2 µM (active) |
| CN(C)CN1C(=O)S/C(=C2/C(=O)N(CN(C)C)c3ccccc32)C1=O | 21.4% [at 11.4 µM] (inactive) |  |
| N#CCCn1c(=O)c(-c2ccc(Cl)cc2)nc2cnc(Oc3cccc(Cl)c3)nc21 | -6.9% (inactive) |  |
| N[C@@H](Cc1ncccn1)C(=O)O | 1.66% [at 11.4 µM] (inactive) |  |
| O=C(Nc1cccn(Cc2c(Cl)cccc2Cl)c1=O)c1ccc(Cl)cc1Cl |  | 0.794 µM (active) |
| O=C(NCC1CCCO1)c1cc(-c2ccc(Cl)cc2Cl)on1 (stereo not given) |  | 15.8 µM (active) |
| O=S(=O)(O)c1cc(O)c2c(N=Cc3ccccc3O)cc(S(=O)(=O)O)cc2c1 |  | 1.58 µM (active) |
| CC1=CC(=O)c2ccccc2C1=O |  | 2.51 µM (active) |
| O=C(Oc1ccccc1)N1CCC2(CC1)CCN(c1ccccc1)CC2 | -34.4% (inactive) |  |
| CC1(C)O[C@@H]2O[C@H]([C@@H]3COC(C)(C)O3)[C@H](N)[C@H]2O1 | 14.5% [at 11.4 µM] (inactive) |  |
| COC(=O)[C@H]1C[C@@H]1[C@H](NC(=O)OCc1ccccc1)c1ccccc1 |  | 3.16 µM (active) |
| CC(C)(CNC(=O)c1ccc([N+](=O)[O-])c(Cl)c1)CNC(=O)c1ccc([N+](=O)[O-])c(Cl)c1 |  | 2.24 µM (active) |
| COc1ccccc1NC(=O)CSc1nc2ccccc2cc1Cc1ccccc1 |  | 0.0398 µM (active) |
| COc1cc2nncc(SCc3ccc(Cl)c(Cl)c3)c2cc1OC |  | 2.51 µM (active) |
| Cc1ccc(C(CC(=O)c2ccco2)SCCO)cc1 (stereo not given) |  | 2.82 µM (active) |
| O=C(O)CCCC[C@H]1CCSS1 | 14.9% (inactive) |  |
| CC(=O)c1cccc(NC(=O)CCC2CCCC2)c1 |  | 3.55 µM (active) |
| COc1cc(CNC(C)(C)CO)ccc1OCC(=O)Nc1ccc(Br)cc1 |  | 22.4 µM (active) |
| O=C(O)/C=C\C(=O)N1Cc2cc3ccccc3nc2C1 | 21.9% [at 11.4 µM] (inactive) |  |
| COc1ccc(-c2nc3cnc(N4CCN(C)CC4)nc3n(C)c2=O)cc1 | -40.9% (inactive) |  |
| Cc1c(C(=O)Nc2ccc(OCc3ccccc3)cc2)cccc1[N+](=O)[O-] | 42.2% (inactive) |  |
| Cc1cc(C)c(S(=O)(=O)Nc2cccc(C(F)(F)F)c2)c(C)c1 |  | 3.16 µM (active) |

| SMILES | activity, negative = inhibition | AC50 |
| --- | --- | --- |
| CCCC/C=C/C(NC(=O)c1ccccc1)c1ccccc1 (stereo not given) |  | 7.94 µM (active) |
| O=C(Nc1ccccc1)N1CCSc2cc(Cl)ccc21 |  | 0.794 µM (active) |
| CC(C)(C)CC(C)(C)c1ccc(O)c(C[N+](C)(C)[O-])c1 | -6.26% [at 11.4 µM] (inactive) |  |
| Cc1cccc(CNc2ncnc3ccc(-c4ccoc4)cc23)c1 |  | 7.94 µM (active) |
| O=C(O)c1ccccc1Nc1cccc(OCc2ccc3ccccc3n2)c1 |  | 5.01 µM (active) |
| CC(C)(C)N1C(=O)[C@H]2[C@H]3[C@H](O)[C@H](O)C/C(=N/NC(=O)OCc4ccccc4)[C@@H]3CC[C@@H]2C1=O | 6.74% [at 11.4 µM] (inactive) |  |
| O=C(CCN1C(=O)c2cccc3cccc(c23)C1=O)N1CCN(Cc2ccc3c(c2)OCO3)CC1 |  | 1.58 µM (active) |
| Nc1ccc(S(=O)(=O)Nc2ccccn2)cc1 | 35.2% [at 25.6 µM] (inactive) |  |
| COc1ccccc1CN1CCC2(CC1)CCN(C(=O)c1c(C)noc1C)CC2 | 41.5% (inactive) |  |
| N#Cc1cccc(-c2nc3cnc(N4CCOCC4)nc3n(C3CC3)c2=O)c1 | -17.4% (inactive) |  |
| O=C(CSCc1ccccc1Cl)NN1C(=O)c2ccccc2C1=O |  | 10 µM (active) |
| O=C(CN1CCN(c2ccc(Cl)cc2)CC1)Nc1cccc(F)c1 |  | 5.01 µM (active) |
| FC(F)(F)c1ccccc1-c1cncnc1Nc1ccccc1 |  | 7.94 µM (active) |
| C(=C1/CCCC2=C1Nc1ncnn1C2c1ccccc1)/c1ccccc1 (stereo not given) | -28.3% (inactive) |  |
| CC(=O)N(C[C@@H](C)C(=O)O)c1c(I)cc(I)c(N)c1I |  | inactive |
| Cc1ccccc1-n1cnc2cc(NCc3cccs3)ccc21 |  | 2.51 µM (active) |
| O=C(O)c1ccccc1-c1ccccc1C(=O)Nc1ccc2c(c1)[nH]c(=O)c1ccccc12 | -24.7% [at 11.4 µM] (inactive) |  |
| CCOC(=O)c1sc(NS(=O)(=O)c2ccccc2)nc1C | -24.1% (inactive) |  |
| Cc1nc2ccc(S(=O)(=O)NC(CC(C)C)C(=O)O)cc2s1 (stereo not given) | -7.8% (inactive) |  |
| COc1cc([N+](=O)[O-])ccc1NC(=O)CCCOc1cccc(C)c1 |  | 3.98 µM (active) |
| COc1cccc(Cn2c(=O)c(-c3ccccc3)nc3cnc(N4CCN(C)CC4)nc32)c1 | -13.9% (inactive) |  |
| CC(=O)OC[C@@H]1O[C@H](C/C=N\OC[C@@H](C)[C@H](OCc2ccccc2)C(C)C)C=C[C@@H]1OC(C)=O | -16.1% [at 11.4 µM] (inactive) |  |
| COC(=O)[C@@H]1CC[C@H](C)[C@@H](c2ccc(C)cc2)N1C(=O)c1ccc(/C=N\OC[C@@H]2O[C@H](c3ccccc3)C=C[C@@H]2Oc2ccc(OC)cc2)cc1 |  | 0.0501 µM (active) |
| COC(=O)[C@H](N)Cc1ccc(Cl)cc1 | 27.5% (inactive) |  |
| O=C(Oc1ccccc1[N+](=O)[O-])c1cccnc1 | 2.69% (inactive) |  |

| SMILES | activity, negative = inhibition | AC50 |
| --- | --- | --- |
| FC(F)(F)c1ccccc1-c1cc(NCc2cccs2)ncn1 |  | 0.794 µM (active) |
| Cc1ccc(S(=O)(=O)NC(=O)NN2C[C@H]3CCC[C@@H]3C2)cc1 | -36.1% [at 25.6 µM] (inactive) |  |
| COc1ccc2nccc(C(=O)O)c2c1 |  | inactive |
| c1ccc(-c2nc(N3CCCCCC3)nc(-n3ccnc3)n2)cc1 |  | 2 µM (active) |
| O=[N+]([O-])c1cc(Cl)cc2c1nc(NCCO)c1ccccc12 | -34.6% [at 11.4 µM] (inactive) |  |
| CSc1nc(Oc2ccc(F)cc2)c2ccccc2n1 |  | 7.08 µM (active) |
| Cc1cccc(NC(=O)C2CCN(S(=O)(=O)c3cccc4nsnc34)CC2)n1 |  | 10 µM (active) |
| COCCNc1nc(-c2ccc(N(C)C)cc2)nc2ccccc12 |  | 15.8 µM (active) |
| CCCn1nc2cc(C(=O)NCCc3ccc(C)cc3)ccc2c1OCC |  | 25.1 µM (active) |
| CC(C)=C[C@H]1[C@@H](C(=O)Oc2ccccc2C(C)C)C1(C)C |  | 1.26 µM (active) |
| COCCn1c(=O)c(-c2ccc(F)c(F)c2)nc2cncnc21 | -37% (inactive) |  |
| NC(=O)C1(N2CCCCC2)CCN(C(=O)c2ccc(-n3cnnn3)cc2)CC1 | -7.9% (inactive) |  |
| COc1ccc(OCC(=O)NNC(=O)c2ccc(-c3ccccc3)cc2)cc1 | -9.31% (inactive) |  |
| NC(=O)/C(=N\OC(=O)c1ccco1)c1nc(-c2ccc(Br)cc2)cs1 |  | 20 µM (active) |
| CC(C)C(NC(=O)C12CC3CC(CC(C3)C1)C2)C(=O)NC1=NCCS1 (stereo not given) |  | 10 µM (active) |
| Cc1ccc(NCC(=O)N/N=C/c2ccc(OC(=O)c3ccco3)cc2)cc1 |  | 2.51 µM (active) |
| Cc1cccc2cc(=O)[nH]c(C)c12 | -20% (inactive) |  |
| Cc1ccc(N=Nc2c(O)ccc3cc(S(=O)(=O)O)ccc23)cc1 | 6.68% [at 11.4 µM] (inactive) |  |
| COc1cccc(OC)c1OCCNC[C@@H]1COc2ccccc2O1 |  | 794 nM (active) and inactive |
| COc1ccc(-c2nc(N)c3ncn([C@H]4O[C@@H](CO)[C@@H](O)[C@@H]4O)c3n2)cc1 | 31.6% [at 11.4 µM] (inactive) |  |
| CCOCC(=O)Nc1cc(-c2cn3cccnc3n2)ccc1C | 29.5% (inactive) |  |
| CC(=O)N1CCC2(CCCN(c3cccc(-c4ccccc4)c3)C2)CC1 |  | 15.8 µM (active) |
| O=C(NNC(=O)c1cc(-c2ccc(Cl)c(Cl)c2)nc2ccccc12)Nc1ccccc1 |  | 4.47 µM (active) |
| COc1ccccc1NC(=O)COC(=O)c1ccc(S(=O)(=O)NCc2ccco2)cc1 |  | 5.01 µM (active) |
| Cc1cnc(CNc2cc(-c3cccnc3)ncn2)cn1 | -6.34% (inactive) |  |
